Measurements from the supplement of paper PMC10503962.

What follows are compounds tested on Trichuris muris adult worms (assay: mean motility score (Paragon pixel variance) of adult worms (arbitrary units); higher = more motile worms, i.e. less anthelmintic effect; extreme values may be limits of the assay). Conditions: 100 µM; 24 h.
Procedure: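 Primary ex vivo screen of 409 approved drugs against adult Trichuris muris worms: one worm per well in RPMI-1640 with penicillin/streptomycin, 100 µM drug in 1% DMSO, 37 °C, 5% CO2 for 24 h. Motility was recorded with INVAPP (200-frame movies) and scored with the Paragon pixel-variance algorithm. Values are means of triplicate wells run on three occasions; levamisole was the positive control and DMSO the negative control.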
Work on Oc1nc2ccccc2n1C1CCN(CCCC(c2ccc(F)cc2)c2ccc(F)cc2)CC1 [pimozide] yielded a mean motility score of 0. Work on COc1ccc2cc([C@@H](C)C(=O)O)ccc2c1 [(R)-naproxen] yielded a mean motility score of 1390. In the case of CCCCCCCCCC(=O)OC1(c2ccc(Cl)cc2)CCN(CCCC(=O)c2ccc(F)cc2)CC1 [haloperidol decanoate], the mean motility score is reported as 4450. CCC1(c2ccccc2)C(=O)NCNC1=O [primidone] gave a mean motility score of 3160. With CN(C)CCCOc1nn(Cc2ccccc2)c2ccccc12.Cl [benzydamine hydrochloride] the mean motility score was 3530. Work on O=C(O)[C@@H](O)[C@H](O)C(=O)O [tartaric acid] yielded a mean motility score of 3400. CCN(CC)CCNC(=O)c1cc(Cl)c(N)cc1OC [metoclopramide] showed a mean motility score of 3210. For COc1ccc2cc(CCC(C)=O)ccc2c1 [nabumetone], the mean motility score was 2720. Work on NCCc1ccc(O)c(O)c1 [dopamine] yielded a mean motility score of 3440. C/C=C(/C(=C/C)c1ccc(O)cc1)c1ccc(O)cc1 [dienestrol] showed a mean motility score of 3590. Compound CCOC(=O)c1ncn2c1CN(C)C(=O)c1cc(F)ccc1-2 [flumazenil] has a mean motility score of 3230. In the case of Oc1ccc(O)cc1 [hydroquinone], the mean motility score is reported as 4230. For CC1=CC(=O)c2ccccc2C1=O [menadione], the mean motility score was 361. Compound NC(=O)N1c2ccccc2C=Cc2ccccc21 [carbamazepine] has a mean motility score of 3020. O=C(c1ccccc1)c1ccc2n1CCC2C(=O)O (stereo not given) [ketorolac] showed a mean motility score of 2460. Work on CCCNCC(O)COc1ccccc1C(=O)CCc1ccccc1 (stereo not given) [propafenone] yielded a mean motility score of 1050. With C#C[C@]1(O)CC[C@H]2[C@@H]3CCc4cc(O)ccc4[C@H]3CC[C@@]21C [ethinyl estradiol] the mean motility score was 3320. Work on O=C(O)Cc1ccc(-c2ccccc2)cc1 [felbinac] yielded a mean motility score of 3440. Compound CC(C)c1c(C(=O)Nc2ccccc2)c(-c2ccccc2)c(-c2ccc(F)cc2)n1CC[C@@H](O)C[C@@H](O)CC(=O)O [atorvastatin] has a mean motility score of 2620. In the case of Nc1nnc(-c2cccc(Cl)c2Cl)c(N)n1 [lamotrigine], the mean motility score is reported as 2280. Cl.N=C(N)NC(=O)c1nc(Cl)c(N)nc1N [amiloride hydrochloride] was tested, and the mean motility score was 2260. CC(=O)Nc1ccc(O)cc1 [acetaminophen] gave a mean motility score of 2180. With CC1=C(C(=O)O)N2C(=O)[C@@H](NC(=O)[C@H](N)c3ccccc3)[C@H]2SC1 [cephalexin] the mean motility score was 4830. CCCCc1nc(Cl)c(CO)n1Cc1ccc(-c2ccccc2-c2nn[nH]n2)cc1 [losartan] was tested, and the mean motility score was 3650. For Oc1nc2ccccc2n1CCCN1CCC(n2c(O)nc3cc(Cl)ccc32)CC1 [domperidone], the mean motility score was 3910. In the case of CCCCOc1cc(C(=O)NCCN(CC)CC)c2ccccc2n1 [dibucaine], the mean motility score is reported as 2070. Compound OCc1ccccc1 [benzyl alcohol] has a mean motility score of 2390. In the case of CC[N+](CC)(CC)CCOc1cccc(OCC[N+](CC)(CC)CC)c1OCC[N+](CC)(CC)CC.[I-].[I-].[I-] [gallamine triethiodide], the mean motility score is reported as 4310. For CC12CC3CC(C)(C1)CC(N)(C3)C2.Cl [memantine hydrochloride], the mean motility score was 2620. COc1cc(N)c(Cl)cc1C(=O)NC1CCN(CCCOc2ccc(F)cc2)CC1OC.O (stereo not given) [cisapride monohydrate] gave a mean motility score of 2840. For CNCCCN1c2ccccc2CCc2ccccc21 [desipramine], the mean motility score was 1090. NCCS(=O)(=O)O [taurine] gave a mean motility score of 1780. For CC(O)(P(=O)(O)O)P(=O)(O)O [etidronic acid], the mean motility score was 3300. CC(C)(C(=O)c1cccnc1)c1cccnc1 [metyrapone] was tested, and the mean motility score was 3950. Work on COC(=O)C1=C(C)NC(C)=C(C(=O)OCCN(C)Cc2ccccc2)C1c1cccc([N+](=O)[O-])c1 (stereo not given) [nicardipine] yielded a mean motility score of 0. For CCCCC1C(=O)N(c2ccccc2)N(c2ccccc2)C1=O [phenylbutazone], the mean motility score was 1530. With CC(=O)O [acetic acid] the mean motility score was 2710. With OCCN1CCN(CCCN2c3ccccc3Sc3ccc(Cl)cc32)CC1 [perphenazine] the mean motility score was 175. Cc1cc(C2CCCCC2)n(O)c(=O)c1 [ciclopirox] gave a mean motility score of 3190. O=C1c2cccc(O)c2C(=O)c2c(O)cccc21 [danthron] showed a mean motility score of 2660.
